From PubChem BioAssay (Tox21)
Records with an inconclusive call do not appear. Calls of active or inactive are those of the source. Calls come from the whole dose curve; as a rule, active = well fitted cell-killing curve with a large enough effect in the repeat runs; inconclusive = weak or mixed curves; inactive = flat fitted curve, though single readings scatter.

Assay: qHTS assay to identify small molecule antagonists of the estrogen related receptor (ERR) signaling pathway from Tox21 library - cell viability counter screen (AID 1224834); note: nearly all actives have a fitted effect of over 30% in size
Conditions: ERR reporter cells viability, CellTiter-Fluor, 17.5 h; series mostly up to 92.4 µM; viability change, negative = cytotoxic: at the top concentration
Source text: National Center for Advancing Translational Sciences [NCATS]
NIH Chemical Genomics Center [NCGC]
U.S. Environmental Protection Agency [EPA]
National Institutes of Environmental Health Sciences [NIEHS]
National Toxicology Program [NTP]
U.S. Food and Drug Administration [FDA]
Estrogen related receptors (ERRs), the first orphan nuclear receptors discovered, play an important role in the control of cellular energy metabolism. ERRs are required for high-energy production in response to the environmental challenges. ERR-alpha was also identified as an adverse marker for breast cancer progression; ERR-alpha-positive tumors have a poor prognosis. To screen and to identify environmental compounds that perturb the ERR signaling pathways could provide valuable information for potential therapeutic or preventive measures in the treatment of metabolic disease. To differentiate true ERR antagonists or agonist from cytotoxic substances, the assay is multiplexed with cell viability assay.
Tox21 Assay Protocol Summary:
The ERR cells were dispensed at 2,000 cells/5 ul/well in 1536-well white plates using a Multidrop dispenser. After the assay plates were incubated at a 37 C/5% CO2 incubator for 6 hours, 23 nL of compounds dissolved in DMSO, positive and negative controls or DMSO only was transferred to the assay plate by a pin tool. The plates were incubated at 37 C for 17.5 hours. 1 ul/well of CellTiter-Fluor reagent was added into the assay plates using a Flying Reagent Dispenser. After 30-minute incubation at 37 C/5% CO2, the fluorescence intensity in the plates was measured using a ViewLux plate reader.
% is set by controls: 0 for no effect and ±100 for the full control effect; potency is the fitted concentration of half-maximal effect.

Structure (SMILES) | viability change, negative = cytotoxic | Potency
O=C(O)Cc1ccc(Cl)cc1Cl | 0.446% (inactive) | 
CC(C)C(=O)OCc1cccc(OC(=O)[C@@H]2N3C(=O)[C@@H](NC(=O)Cc4ccccc4)[C@H]3SC2(C)C)c1 | 0.771% [at 42.5 µM] (inactive) | 
CC(C)OC(=O)CCCCC(=O)OC(C)C | 4.98% (inactive) | 
O=C(O)C(=O)Cc1ccccc1 | 10.6% (inactive) | 
CC(C)=O | -2.41% (inactive) | 
CCOCCOCCOCC | 3.9% (inactive) | 
CC1=C(C(=O)O)N2C(=O)[C@@H](NC(=O)[C@H](N)c3ccc(O)cc3)[C@H]2SC1 | 5.24% [at 42.5 µM] (inactive) | 
OCCCCC(O)CO (stereo not given) | 0.686% (inactive) | 
CC(C)CC(=O)O | -2.27% (inactive) | 
CC(C)N(c1ccccc1)C(C)C | -6.37% (inactive) | 
O=C(O)CCSSCCC(=O)O | 1.32% (inactive) | 
CCCCNC1CC(C)(C)NC(C)(C)C1 | 1.95% (inactive) | 
CCC(C)NC(N)=O (stereo not given) | 0.282% (inactive) | 
CC(=O)Nc1ccc(S(=O)(=O)Nc2ccc([N+](=O)[O-])cc2)cc1 |  | 23.7 µM (active)
O=S(=O)(O)c1ccc2cc(O)c(S(=O)(=O)O)cc2c1 | 1.16% (inactive) | 
O=C(CS(=O)Cc1ccco1)NC/C=C\COc1cc(CN2CCCCC2)ccn1 (stereo not given) | 4.79% [at 42.5 µM] (inactive) | 
Nc1ccc([N+](=O)[O-])c(N)c1 |  | 47.3 µM (active)
N[C@@H](CCC(=O)N[C@@H](CS)C(=O)NCC(=O)O)C(=O)O | 0.69% [at 19 µM] (inactive) | 
CO[C@@H]1[C@@H](OC(N)=O)[C@@H](O)[C@H](Oc2ccc3c(O)c(NC(=O)c4ccc(O)c(CC=C(C)C)c4)c(=O)oc3c2C)OC1(C)C | 0.663% [at 42.5 µM] (inactive) | 
C=Cc1ccccn1 | 4.02% (inactive) | 

Structure (SMILES) | viability change, negative = cytotoxic | Potency
CC(CC=O)CCCC(C)(C)O (stereo not given) | -5.58% (inactive) | 
COc1ccc2c(c1)C(=O)N(CCc1ccc(S(=O)(=O)NC(=O)NC3CCCCC3)cc1)C(=O)C2(C)C | 5.32% [at 42.5 µM] (inactive) | 
CCOC(=O)/C=C/c1ccccc1 | -4.06% (inactive) | 
O=C1CC(c2ccc(Cl)cc2)CC(=O)N1 | -0.171% [at 42.5 µM] (inactive) | 
CC(=O)N[C@@H](CCC(=O)O)C(=O)O | 0.736% [at 42.5 µM] (inactive) | 
c1ccc2c(c1)ccc1c3ccccc3ccc21 | 3.43% [at 42.5 µM] (inactive) | 
Cc1cccc(C)c1OCC(C)N (stereo not given) | 7.07% [at 42.5 µM] (inactive) | 
COc1cc2c(cc1OC)[C@@H]1CC(=O)[C@@H](CC(C)C)CN1CC2 | 0.048% [at 42.5 µM] (inactive) | 
O=C1c2ccccc2C(=O)c2cc(S(=O)(=O)O)ccc21 | 3.61% (inactive) | 
CN(CCOc1ccc(NS(C)(=O)=O)cc1)CCc1ccc(NS(C)(=O)=O)cc1 | 4.03% [at 42.5 µM] (inactive) | 
CN(C)c1ccc(C=O)cc1 | 4.69% (inactive) | 
C=C(C)C(=O)OCc1ccccc1 | 0.822% (inactive) | 
Cc1cccc(C)c1NC(=O)c1ccccc1C(=O)O | 0.595% [at 42.5 µM] (inactive) | 
CCC(C=O)CC | 4.54% (inactive) | 
CCN(C)C(=O)Oc1cccc([C@H](C)N(C)C)c1 | 1.28% [at 42.5 µM] (inactive) | 
COC(=O)c1ccccc1C(=O)c1ccc(OCCN2CCCCC2)cc1 | 4.99% [at 42.5 µM] (inactive) | 
CCCCCCCCC1CCC(=O)O1 (stereo not given) | 0.476% (inactive) | 
COC(=O)C1CC(=O)C(C(=O)OC)CC1=O (stereo not given) | 2.89% [at 8.39 µM] (inactive) | 
CC1=CCC(C(C)C)=CC1 | 0.138% (inactive) | 
OCCC(F)(F)C(F)(F)C(F)(F)C(F)(F)C(F)(F)C(F)(F)C(F)(F)C(F)(F)F | 4.35% (inactive) | 
